Data as given in PubChem BioAssay (NCATS).
Results filed as inconclusive are left out. Entries that show only a call come without a potency. Calls of active or inactive are those of the source. The call rests on the fitted dose curve; in most records, active means well fitted inhibition curve with a large enough effect; inconclusive means small, poorly fitted or top-dose-only effect; inactive means no such curve, though single readings can be large or run the other way.

biological target: Protein phosphatase 1D (Homo sapiens) (UniProt O15297); experiment: RapidFire Mass Spectrometry qHTS Assay for Modulators of WT P53-Induced Phosphatase 1 (WIP1) (AID 1347424); conditions: WIP1 dephosphorylation of phosphopeptide, RapidFire MS; series mostly up to 63 µM
Method in brief: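 RapidFire MS readout of dephosphorylated VEPPL-S-QETFS product, with 1 uM isotope-labelled peptide standard. Reaction: 10 nM WIP1, 2 uM phosphopeptide substrate, 5 min, room temperature, after 1 h compound preincubation; stopped with 0.5% formic acid.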

Sequence of Protein phosphatase 1D (Homo sapiens) (O15297 whole entry, looked up): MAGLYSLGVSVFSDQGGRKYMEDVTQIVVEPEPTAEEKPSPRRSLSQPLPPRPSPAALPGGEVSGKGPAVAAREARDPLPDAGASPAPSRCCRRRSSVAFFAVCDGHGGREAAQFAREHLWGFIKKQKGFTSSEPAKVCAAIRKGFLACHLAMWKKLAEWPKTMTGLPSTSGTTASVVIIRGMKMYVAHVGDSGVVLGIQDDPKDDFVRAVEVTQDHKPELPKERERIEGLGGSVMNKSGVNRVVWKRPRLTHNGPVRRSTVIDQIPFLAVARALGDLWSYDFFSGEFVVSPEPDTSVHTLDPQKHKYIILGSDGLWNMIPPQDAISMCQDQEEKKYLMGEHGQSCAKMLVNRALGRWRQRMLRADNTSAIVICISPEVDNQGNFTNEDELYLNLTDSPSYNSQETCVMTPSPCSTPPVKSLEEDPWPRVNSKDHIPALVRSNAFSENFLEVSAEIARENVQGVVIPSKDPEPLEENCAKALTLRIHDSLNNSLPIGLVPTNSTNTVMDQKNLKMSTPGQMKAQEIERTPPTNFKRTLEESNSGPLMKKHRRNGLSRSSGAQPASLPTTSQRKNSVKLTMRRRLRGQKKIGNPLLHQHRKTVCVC

Q: For `CC(=O)c1ccc2c(c1)N(CCCN1CCC(CCO)CC1)c1ccccc1S2`, which Potency is on record?
A: The Potency was “inactive”.

Q: How did the Potency turn out when `CCOC(=O)n1ccn(C)c1=S` was run?
A: The Potency was “inactive”.

Q: `CC(=O)OCC(=O)NCCCOc1cccc(CN2CCCCC2)c1` was tested. Which Potency did it give?
A: Its Potency is “inactive”.

Q: How did the Potency turn out when `Cc1cc(=O)n(-c2ccccc2)n1C` was run?
A: Its Potency is “inactive”.

Q: With `CCN(CC)CCNC(=O)COc1ccc(Cl)cc1` as the molecule, how does the Potency read?
A: Its Potency is “inactive”.

Q: For `CC(O)C(=O)O` (centres undefined), which Potency is on record?
A: The Potency was “inactive”.

Q: How did the Potency turn out when `CN(C)CCOc1ccccc1Cc1ccccc1` was run?
A: Its Potency is “inactive”.

Q: `CCCCCCCCCCCCCCCC[N+](C)(C)CC` was tested. Which Potency did it give?
A: Its Potency is “inactive”.

Q: How did the Potency turn out when `CC(C)(CO)[C@@H](O)C(=O)NCCCO` was run?
A: The Potency was “inactive”.

Q: `Oc1cc(O)c2c(c1)O[C@H](c1ccc(O)c(O)c1)[C@H](O)C2` was tested. Which Potency did it give?
A: Its Potency is “inactive”.

Q: Which Potency does the source give for `CCN1CCN(c2cc3c(cc2F)c(=O)c(C(=O)O)cn3C2CC2)CC1` here?
A: The Potency was “inactive”.

Q: How did the Potency turn out when `CN(C)CC/C=C1\c2ccccc2Sc2ccc(Cl)cc21` was run?
A: Its Potency is “inactive”.

Q: With `CN=C(NC#N)Nc1ccc(C2=NNC(=O)CC2C)cc1` (centres undefined) as the molecule, how does the Potency read?
A: The Potency was “inactive”.

Q: For `C#C[C@]1(O)CC[C@H]2[C@@H]3CCc4cc(OC5CCCC5)ccc4[C@H]3CC[C@@]21C`, which Potency is on record?
A: Its Potency is “inactive”.

Q: For `O=c1[nH]c(=O)n([C@H]2C[C@H](O)[C@@H](CO)O2)cc1C(F)(F)F`, which Potency is on record?
A: The Potency was “inactive”.

Q: With `Cc1cc2c(cc1CC(=O)c1sccc1S(=O)(=O)Nc1onc(C)c1Cl)OCO2` as the molecule, how does the Potency read?
A: Its Potency is “inactive”.

Q: For `CC(=O)[C@H]1CC[C@H]2[C@@H]3C[C@H](C)C4=CC(=O)CC[C@]4(C)[C@H]3[C@@H](O)C[C@]12C`, which Potency is on record?
A: Its Potency is “inactive”.

Q: `CCCC(=O)O[C@]1(C(=O)CO)CC[C@H]2[C@@H]3CCC4=CC(=O)CC[C@]4(C)[C@H]3[C@@H](O)C[C@@]21C` was tested. Which Potency did it give?
A: The Potency was “inactive”.

Q: With `CC(=O)Oc1ccc(C(c2ccc(OC(C)=O)cc2)c2ccccn2)cc1` as the molecule, how does the Potency read?
A: The Potency was “inactive”.
